High-throughput results: PubChem, National Center for Advancing Translational Sciences (NCATS)
Tau fluor cs – Counterscreen qHTS for Inhibitors of Tau Fibril Formation, Fluorescence Polarization; tau K18 P301L Alexa594 fluorescence, heparin fibrillization; Potency, µM (top dose mostly 57.7 µM), inactives show at the top dose activity change, negative = decrease; 280,000 compounds, 0.93% hits; also: nearly all actives have a fitted effect of over 55% in size
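Human tau K18 P301L (15 uM unlabeled, 0.24 uM Alexa 594-labeled) in 100 mM sodium acetate pH 7 with 20 uM heparin, 6 hr at 37 C. ThT 30 uM added, 1 hr ambient; Alexa 594 FP and total fluorescence read at 555/632 nm.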
Tau fibril FP – qHTS for Inhibitors of Tau Fibril Formation, Fluorescence Polarization; Potency, µM (highest dose often 57.7 µM), without a hit: at the top dose activity, negative = inhibition, hits mostly inhibitors; 280,000 compounds, 0.39% hits; K18 P301L tau heparin fibrillization, Alexa594 FP, 6 h; Microtubule-associated protein tau (Homo sapiens), P10636; also: nearly all actives have a fitted effect of over 55% in size
Target sequence (P10636 561-689 P618L limits assumed): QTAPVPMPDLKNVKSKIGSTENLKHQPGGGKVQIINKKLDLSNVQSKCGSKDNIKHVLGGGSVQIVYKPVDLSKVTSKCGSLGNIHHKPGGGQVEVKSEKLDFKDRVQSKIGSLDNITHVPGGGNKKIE
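Recombinant K18 P301L […], labeled with Alexa 594 at 0.24 uM over 15 uM unlabeled; heparin inducer 20 uM final; 37 C, 6 hr; FP endpoint.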
TexasRed fluor – Total Fluorescence Counterscreen for Inhibitors of the Interaction of Thyroid Hormone Receptor and Steroid Receptor Coregulator 2 | 280,000 compounds, 0.29% hits | Potency, µM (top dose mostly 106 µM), inactives show at the top dose fluorescence change, negative = quenching | TRb/SRC2 Texas Red total fluorescence interference | AID 1479, 2009; active = well fitted curve in either direction with a large enough effect; inconclusive = small, poorly fitted or top-dose-only effect
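Flags fluorescent or light-absorbing compounds by total fluorescence, S + 2P, at 555 nm excitation and 632 nm emission. Mixture: 20 nM Texas Red SRC2 peptide, 0.6 uM human TRb LBD, 1 uM T3, 5% DMSO; compound exposure 5 h at ambient temperature.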
TRb-SRC2 inh – qHTS for Inhibitors of the Interaction of Thyroid Hormone Receptor and Steroid Receptor Coregulator 2 | TRbeta-SRC2 peptide binding, fluorescence polarization; receptor liganded with 1 µM T3 | Potency, µM (series often up to 106 µM), for inactives: top-dose activity change, negative = inhibition, hits mostly inhibitors | 280,000 compounds, 0.065% hits;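 also: plate controls were bound peptide for no effect and peptide without receptor for full effect; nearly all actives have a fitted effect of over 50% in size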
Target sequence (P10828 whole entry, looked up): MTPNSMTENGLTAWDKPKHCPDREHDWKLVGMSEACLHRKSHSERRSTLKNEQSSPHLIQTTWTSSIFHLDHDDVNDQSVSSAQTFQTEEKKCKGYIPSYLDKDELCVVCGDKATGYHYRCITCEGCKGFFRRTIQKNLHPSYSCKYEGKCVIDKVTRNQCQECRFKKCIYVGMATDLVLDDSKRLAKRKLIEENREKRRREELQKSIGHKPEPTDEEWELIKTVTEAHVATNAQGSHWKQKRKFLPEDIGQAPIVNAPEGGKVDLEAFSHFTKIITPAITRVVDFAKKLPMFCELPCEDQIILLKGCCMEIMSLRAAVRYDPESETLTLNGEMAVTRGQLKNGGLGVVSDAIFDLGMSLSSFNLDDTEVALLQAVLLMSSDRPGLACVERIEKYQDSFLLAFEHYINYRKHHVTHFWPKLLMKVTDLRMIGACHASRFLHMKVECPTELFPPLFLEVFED
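A fluorescence polarization screen tested compounds at multiple concentrations against complex formation between 0.6 uM TRb ligand-binding domain and 20 nM Texas Red SRC2 peptide, with 1 uM T3 present; readout after 5 hr.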
Tau ThT inhib – qHTS for Inhibitors of Tau Fibril Formation, Thioflavin T Binding; Microtubule-associated protein tau (Homo sapiens), P10636; AID 1460, 2008; 270,000 compounds, 2.1% hits; Potency, µM (titrated, usually from 57.4 µM), inactives show at the highest dose activity, negative = inhibition, usual class: inhibitors; recombinant tau K18 P301L (four-repeat tau fragment), heparin-induced fibrillization, ThT fluorescence; also: nearly all actives have a fitted effect of over 55% in size
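Heparin-induced fibrillization of the P301L-mutant K18 repeat-domain fragment of human tau was followed by ThT binding in quantitative high-throughput format.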
RGS12 GoLoco inh – qHTS Assay for Inhibitors of RGS12 GoLoco Motif Activity (Red Fluorophore) | Guanine nucleotide-binding protein G(i) subunit alpha-1 (Homo sapiens), P63096 | Gai1:RGS12 GoLoco peptide FP, rhodamine, 10 min | Potency, µM (doses to about 61.6 µM), for inactives: at the highest dose activity, negative = inhibition, hits mostly inhibitors | 230,000 compounds, 0.44% hits | AID 880, 2007; active = well fitted inhibition curve with a large enough effect, not every such curve was filed as active; inactive = no such curve, though single readings can be large or run the other way; also: nearly all actives have a fitted effect of over 30% in size
The depositor's hits bear a star; ? = inconclusive; · = not tested or not shown; [ ] = dose if it differs, or a comment. A selection: hits, their analogues and other compounds. The true share with any hit is near 3.2%. Unless noted, calls follow the shape of the dose curve; as a rule, active = well fitted curve in the direction sought with a large enough effect; inconclusive = small, poorly fitted or top-dose-only effect, or another doubt; inactive = no such curve, though single readings can be large; an effect the other way counts as inactive or inconclusive. Unless noted, % is scaled to controls: 0 for no effect and ±100 for the full control effect; potency is read from the fitted curve at half-maximal effect.

SMILES	Tau fluor cs	Tau fibril FP	TexasRed fluor	TRb-SRC2 inh	Tau ThT inhib	RGS12 GoLoco inh
COc1ccc(Cc2ccc3[nH]c(=O)cc(C)c3c2)cc1S(=O)(=O)O	·	·	·	·	·	-10.8%[14.2 µM]
CCOc1ccc(NC(=S)NN(C)C(=S)Nc2ccc(OCC)cc2)cc1	17.8µM*[quencher]	14.4%	-4.2%	-7.4%	?	3.6%
CCCCCCCCCCCC1=C(O)C(=O)C=C(O)C1=O	11.2µM*[quencher]	20µM*	-3.9%	-8.5%	10µM*	10.0%
COCCN1C(=O)/C(=C/c2ccc(N3CCCC3)cc2C)SC1=S	-13.0%	?	7.3%[53 µM]	3.0%[53 µM]	7.08µM*	-90.5%
COc1ccc(-c2cnnc(N/N=C/c3c(C)nn(-c4ccccc4)c3Cl)n2)cc1	-1.3%	-4.9%	0.6%	1.9%	5.1%	5.5%
CSCC[C@H](N)C(=O)N[C@@H](CCC(=O)O)C(=O)N[C@H](C(=O)NCC(=O)N[C@@H](Cc1c[nH]c2ccccc12)C(=O)N[C@@H](Cc1ccc(O)cc1)C(=O)N[C@@H](CCCNC(=N)N)C(=O)N[C@@H](CO)C(=O)N1CCC[C@H]1C(=O)N[C@@H](Cc1ccccc1)C(=O)N[C@@H](CO)C(=O)N[C@@H](CCCNC(=N)N)C(=O)N[C@H](C(=O)N[C@H](C(=O)N[C@@H](Cc1cnc[nH]1)C(=O)N[C@@H](CC(C)C)C(=O)N[C@@H](Cc1ccc(O)cc1)C(=O)N[C@@H](CCCNC(=N)N)C(=O)N[C@@H](CC(N)=O)C(=O)NCC(=O)N[C@@H](CCCCN)C(=O)O)C(C)C)C(C)C)C(C)C	·	·	-0.8%	12.8%	·	·
CC(C)C[C@H](NC(=O)CNC(=O)[C@H](C)NC(=O)[C@H](CC(C)C)NC(=O)[C@H](CCCNC(=N)N)NC(=O)[C@H](Cc1cnc[nH]1)NC(=O)[C@@H](NC(=O)[C@@H](N)C(C)C)[C@@H](C)O)C(=O)N[C@@H](CC(C)C)C(=O)N[C@@H](CO)C(=O)N[C@@H](CCCNC(=N)N)C(=O)N[C@@H](CO)C(=O)NCC(=O)NCC(=O)N[C@H](C(=O)N[C@H](C(=O)N[C@@H](CCCCN)C(=O)N[C@@H](CC(N)=O)C(=O)N[C@@H](CC(N)=O)C(=O)N[C@@H](Cc1ccccc1)C(=O)N[C@H](C(=O)N1CCC[C@H]1C(=O)N[C@H](C(=O)N[C@@H](CC(N)=O)C(=O)N[C@H](C(=O)NCC(=O)N[C@@H](CO)C(=O)N[C@@H](CCCCN)C(=O)N[C@@H](C)C(=O)N[C@@H](Cc1ccccc1)C(N)=O)C(C)C)[C@@H](C)O)C(C)C)C(C)C)C(C)C	·	·	-0.5%	1.1%	·	·
COc1c(C2=CC(=O)N(C)C2=O)c2c(n1C)C(=O)c1ccccc1C2=O	17.8µM*[quencher]	-12.5%	-0.6%	11.8%	14.1µM*	-13.5%
O=C(N/N=C/c1ccc(F)cc1)c1cc(-c2ccc3c(c2)OCO3)n[nH]1	-3.1%	-17.8%	-6.9%	1.3%	·	5.8%
O=C1C(=C(c2ccccc2)c2ccccc2)Nc2ccccc21	?	-11.3%	2.7%	9.2%	15.8µM*	165.2%
Cc1ccc(OCCSc2nc3ccc(NC(=O)c4cccs4)cc3s2)cc1	?	?	?	-5.6%	?	·
O=[N+]([O-])c1cccc(Cl)c1N1CCOCC1	6.6%	-3.5%	-1.3%	-1.4%	-1.8%	1.5%
C(=N\c1c(-c2ccccc2)nc2n1CCS2)/c1ccccc1	?	?	-1.4%	-11.6%	22.4µM*	0.8%
CNc1nc(-c2ccc([N+](=O)[O-])cc2)cs1	-12.8%	10.8%	-1.7%	-1.7%	12.6µM*	7.4%
COCCOC(=O)C1=C(C)NC2(O)c3ccccc3C(=O)C12O (stereo unspecified)	-14.4%	?	-2.1%	-2.5%	11.2µM*	-8.2%
CC(C)=CCC/C(C)=C/CO/N=C1/C[C@@H](O)[C@@H](O)[C@@H]2[C@@H]3C(=O)N(Cc4ccc5c(c4)OCO5)C(=O)[C@H]3CC[C@@H]12	-3.3%[11.6 µM]	3.4%[11.6 µM]	-1.9%[11.2 µM]	2.8%[11.2 µM]	-5.5%[11.5 µM]	·
N#CC1CC(c2ccc([N+](=O)[O-])cc2)=NN1c1ccc([N+](=O)[O-])cc1 (stereo unspecified)	?	12.6%	1.2%	0.6%	3.16µM*	19.4%
O=C1c2ccccc2C(=O)C12OC2c1cccc2ccccc12 (stereo unspecified)	-13.1%	4.47µM*	6.3%	-1.4%	2.51µM*	-2.3%
CC1=CC(=O)c2ccccc2C1=O	7.08µM*[quencher]	?	-0.1%	0.7%	5.01µM*	4.9%
COc1ccc(-c2nc3cnc(N4CCOCC4)nc3n(Cc3cccs3)c2=O)cc1	·	·	·	·	·	5.5%
COc1ccc(-c2noc(CNC(=O)c3ccc(OC)cc3OC)n2)cc1	-20.8%	-11.1%	6.6%	-4.9%	?	·
Cc1ccc(-c2nc(N)s[n+]2-c2ccccc2)cc1	6.2%	-0.8%	-1.3%[53 µM]	1.7%[53 µM]	3.2%	3.55µM*
Cc1ccc(/C=C2\C(=O)Nc3ccccc32)o1	0.8%	-3.5%	0.112µM*[quencher]	-13.2%[53 µM]	5.4%	-17.8%
CN(C)CC[C@@H](C(=O)C(C)(C)C)c1ccccn1	·	·	·	·	·	3.5%[14.2 µM]
CC(C)OC(=O)[C@@H]1CC[C@H](C)[C@@H](CCCCO)O1	-0.8%	-8.1%	-0.6%	6.2%	2.5%	0.1%
SMILES	Tau fluor cs	Tau fibril FP	TexasRed fluor	TRb-SRC2 inh	Tau ThT inhib	RGS12 GoLoco inh
Cc1ccc2nc(C)c(C(=O)N/N=C/c3ccc(N4CCOCC4)cc3)cc2c1	-4.8%	3.2%	-4.0%	-5.4%	?	-3.8%
C=C1CCN(C(C)C(=O)OCc2cccc(C)c2)S(=O)(=O)c2ccccc21 (stereo unspecified)	·	·	-1.2%	-4.3%	·	·
NC(=O)CC(NC(=O)Cc1cccc2ccccc12)c1ccc(N2CCN(c3ccccc3)CC2)c([N+](=O)[O-])c1 (stereo unspecified)	?	0.6%	-1.5%	5.7%	?	0.7%
CC(C)NC(=O)c1cc(-c2ccco2)nn1-c1ccc(Cl)cc1	-16.3%	-0.2%	-2.4%	2.8%	?	2.5%
COc1cc(NCCCC(C)N)c2ncccc2c1 (stereo unspecified)	?	?	44.7µM*[fluorescent]	28.2µM*	25.1µM*	28.2µM*
CC(C)C(C(=O)O)N1C(=O)/C(=C/c2ccc(Br)cc2)SC1=S (stereo unspecified)	·	·	-0.1%	-0.7%	·	·
COc1ccc2[nH]cc(CCNc3nc(-c4ccc(C(=O)N(C)C)cc4)nc4ccccc34)c2c1	15.8µM*[quencher]	3.0%	-10.1%	4.0%	?	-17.0%
Cc1ccc(S(=O)(=O)c2c(N)n(/N=C/c3ccco3)c3nc4ccccc4nc23)cc1C	?	?	-1.9%	-5.5%	15.8µM*	212.0%
O=C(/C=C/c1ccc(O)c(O)c1)OCCc1ccccc1	11.2µM*[quencher]	?	-21.3%	4.7%	?	-5.5%
Cc1oc(-c2ccccc2)cc1C(=O)Nc1ccc(N(C)C)cc1	14.1µM*[quencher]	4.6%	1.2%	-0.9%	12.6µM*	-11.6%
CC(C)C(=O)Nc1nc(-c2ccc([N+](=O)[O-])cc2)cs1	-3.0%	3.7%	-4.1%	2.4%	-14.4%	-8.0%
CCNS(=O)(=O)c1ccc(C)cc1	·	·	-0.8%	-1.0%	·	2.8%
Nc1c(S(=O)(=O)c2ccccc2)c2nc3ccccc3nc2n1/N=C/c1ccco1	?	-8.3%	-23.8%	?	28.2µM*	84.1%
COc1cc(/C=C2/SC(=Nc3ccc(O)cc3)NC2=O)cc(OC)c1O	-1.3%	14.9%	-13.4%	4.8%	?	87.7%
COc1ccc(CNc2nc(NCc3ccc(OC)cc3)c3ncn(C4CCCCC4)c3n2)cc1	·	·	-3.2%	-3.4%	·	·
